Compound activity (PubChem BioAssay)
NCOA3 inh = SRC3 coactivator transcriptional activity inhibitors, primary screen, cell-based, luminescence | actives 0.17% (n = 360,000) | HEK293 GAL4-SRC3 luciferase reporter | Nuclear receptor coactivator 3 (Homo sapiens), Q9Y6Q9 | AID 588352, 2011 | inhibition, % at 3.6 µM;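 active means inhibition above a per-campaign cutoff, the mean of all compounds plus 3 SD, cut at about 60% in these data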;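 further: higher means less SRC3-driven luciferase light from the GAL4 reporter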
Gli-Sufu block = Gli-Sufu pathway antagonists, primary screen, luciferase luminescence, Sufu-KO-LIGHT cells, uHTS | Sufu-KO-LIGHT fibroblasts, Gli luciferase reporter luminescence | inhibition, % at 5 µM | actives 0.74% (n = 340,000);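 active means inhibition above about 55%, limit read from the data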
NR5A2 inv ag = LRH-1 (NR5A2) inverse agonists, primary screen, cell-based, luminescence, HEK293T, StAR-luciferase reporter | actives 0.13% (n = 360,000) | Nuclear receptor subfamily 5 group A member 2 (Homo sapiens), O00482 | LRH-1 transfected, 24 h | inhibition, % at 3.6 µM;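 active means inhibition above the mean inhibition of all tested compounds plus 3 SD, cut at about 73% in these data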
Target sequence (O00482 whole entry, looked up): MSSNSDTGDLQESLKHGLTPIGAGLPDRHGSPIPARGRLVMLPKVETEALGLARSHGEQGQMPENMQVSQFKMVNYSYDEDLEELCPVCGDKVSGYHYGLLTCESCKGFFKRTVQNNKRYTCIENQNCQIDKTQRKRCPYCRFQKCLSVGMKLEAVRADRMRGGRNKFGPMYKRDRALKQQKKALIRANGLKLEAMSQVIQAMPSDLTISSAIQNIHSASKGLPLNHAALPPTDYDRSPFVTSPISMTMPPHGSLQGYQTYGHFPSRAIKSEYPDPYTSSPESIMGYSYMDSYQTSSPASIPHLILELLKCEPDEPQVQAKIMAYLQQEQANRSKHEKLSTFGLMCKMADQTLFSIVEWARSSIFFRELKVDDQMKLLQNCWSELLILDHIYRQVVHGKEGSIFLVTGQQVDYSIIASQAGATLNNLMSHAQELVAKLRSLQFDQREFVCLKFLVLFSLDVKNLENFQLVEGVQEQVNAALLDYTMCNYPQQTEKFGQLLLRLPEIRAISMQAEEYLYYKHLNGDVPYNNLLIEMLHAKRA
SRC1 inh = SRC1 coactivator transcriptional activity inhibitors, primary screen, cell-based, luminescence. Nuclear receptor coactivator 1 (Homo sapiens), Q15788. AID 588354, 2011. HEK293 GAL4-SRC1 luciferase reporter. actives 0.12% (n = 360,000). inhibition, % at 3.6 µM;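 active means inhibition above the campaign mean plus 3 SD, with each screening campaign given its own cutoff, cut at about 60% in these data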
NR2F2 inh = NR2F2 transcriptional activity inhibitors, primary screen, cell-based, luciferase reporter, HEK293T, luminescence; inhibition, % at 8.6 µM; COUP transcription factor 2 (Homo sapiens), P24468; HEK293T NGFI-A luciferase reporter; actives 0.7% (n = 370,000); AID 686940, 2013;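 active means inhibition above a per-plate cutoff, mean inhibition of test wells between control levels plus 3 SD, cut at about 38% in these data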;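 further: cells cotransfected with COUP-TFII expression vector driving the NGFI-A reporter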
SRC2 inh = inhibition of GAL4-SRC2 driven luciferase reporter, primary screen, SRC2 inhibitor project, cell-based, luminescence; inhibition, % at 9 µM; Nuclear receptor coactivator 2 (Homo sapiens), Q15596; HEK293 GAL4-SRC2 luciferase reporter; actives 0.17% (n = 370,000);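 active means inhibition above the mean inhibition of all tested compounds plus 3 SD, set per campaign, cut at about 52% in these data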
VP16 Luc counter = Gal4-VP16 luciferase reporter inhibitors, counter-screen for COUP-TFII antagonist project, cell-based, luminescence, HEK293. inhibition, % at 8.5 µM. actives 25% (n = 2,500). shares compounds with NR2F2 inh. AID 687007, 2013; in the data active means inhibition above about 13%
NR2F2 inh conf = NR2F2 transcriptional activity inhibitors, confirmation, cell-based, luciferase reporter, HEK293, triplicate. shares compounds with NR2F2 inh. HEK293 NGFI-A luciferase reporter, luminescence. inhibition, % at 8.5 µM. actives 45% (n = 2,500);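 active means mean inhibition over three repeats above a set limit taken from the earlier primary screen, cut at about 38% in these data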
Each line names hits and unclear results; the compound was inactive in the other large screens (follow-up assays come after a bar, where shown). The list is not random: actives were taken first. Their share in the collection is about 1.3%.

CC(NC(=O)CCc1nnc(-c2ccc(-c3ccccc3)cc2)o1)c1nccs1 (stereo unspecified)	NR2F2 inh 48, SRC2 inh 67 | VP16 Luc counter inactive | NR2F2 inh conf inactive
Nc1nonc1C(=O)NCCNCc1cc(Br)ccc1OCc1ccc(F)cc1	NR2F2 inh 50.4 | VP16 Luc counter inactive | NR2F2 inh conf inactive
O=C(CSc1nnnn1-c1ccc(Cl)cc1)Nc1cccnc1Cl	none
CCOC(=O)c1ccc(NC(=O)c2ccc(CN3CCc4ccccc4C3)cc2)cc1	NR2F2 inh 51 | VP16 Luc counter inactive | NR2F2 inh conf 54
O=C(CCc1ccccc1)N[C@H]1[C@@H](OC(=O)c2ccco2)CCC[C@]12C(=O)N(Cc1ccccc1)c1ccccc12	none (no result: NCOA3 inh, Gli-Sufu block, NR5A2 inv ag, SRC1 inh)
O=C(c1cccc(F)c1)N(Cc1ccccn1)CC1CCCO1 (stereo unspecified)	none (no result: NCOA3 inh, Gli-Sufu block, NR5A2 inv ag, SRC1 inh)
CC(C)c1ccc(C(=O)Nc2ccc(CN3CCOCC3)cc2)cc1	NR2F2 inh 38.3 | VP16 Luc counter inactive | NR2F2 inh conf inactive
COc1cccc(-c2cc(CNC(=O)[C@H]3O[C@@H](n4cnc(C(N)=O)n4)[C@H](O)[C@@H]3O)no2)c1	none (no result: NCOA3 inh, Gli-Sufu block, NR5A2 inv ag, SRC1 inh)
CCN(CC)CCNC(=O)c1ccc2c(c1NCCO)C(=O)c1ccccc1C2=O	NCOA3 inh 63, NR2F2 inh 64 | VP16 Luc counter inactive | NR2F2 inh conf inactive
COC(=O)CCCNC(=O)CCc1nnc(-c2ccc(-c3ccccc3)cc2)o1	NR2F2 inh 52, SRC2 inh 57 | VP16 Luc counter inactive | NR2F2 inh conf inactive
Cc1nc(C)c(-c2ccc(SCC(=O)Nc3cccc(Cl)c3)nn2)s1	NR2F2 inh 53 | VP16 Luc counter inactive | NR2F2 inh conf inactive
COc1cc(CCC(=O)OCC(=O)Nc2sccc2C(N)=O)cc(OC)c1OC	NR2F2 inh 39 | VP16 Luc counter inactive | NR2F2 inh conf inactive
COc1ccc(-c2c(-c3ccc(O)cc3O)n[nH]c2C(F)(F)F)cc1	none
CCCCNC(=O)CNC(=O)c1nn(-c2ccc(OC)cc2OC)c(=O)c2ccccc12	none
Cc1cc(C)c(C(=O)Cn2cnc3cc([N+](=O)[O-])ccc3c2=O)cc1C	none
CCCCNC(=O)O[C@H]1CC[C@@]23CCCN2C(=O)CCC[C@H]3[C@H]1CCC	none (no result: NCOA3 inh, Gli-Sufu block, NR5A2 inv ag, SRC1 inh, SRC2 inh)
Cc1ccc(C(=O)Nc2ccncc2)cc1S(=O)(=O)N1CCOCC1	none
CCCCNC(=O)NCC1CCN(Cc2ccc(OC)cc2)CC1	none (no result: NCOA3 inh, Gli-Sufu block, NR5A2 inv ag, SRC1 inh)
CCOc1ccc(-c2cc(CCCC(=O)NCc3ccco3)no2)cc1	NR2F2 inh 43, SRC2 inh 60 | VP16 Luc counter inactive | NR2F2 inh conf inactive
COc1ccc(-c2noc(CCCC(=O)NC3CCCC3)n2)cc1	NR2F2 inh 53.9, SRC2 inh 52.8 | VP16 Luc counter inactive | NR2F2 inh conf inactive
Oc1ccc(-c2n[nH]c(C(F)(F)F)c2-c2ccccc2)c(O)c1	Gli-Sufu block 70.1, NR2F2 inh 65.0 | VP16 Luc counter inactive | NR2F2 inh conf 48.4
Cc1nc(C)c(-c2ccc(SCC(=O)Nc3cccc(F)c3)nn2)s1	NR2F2 inh 47 | VP16 Luc counter inactive | NR2F2 inh conf inactive
N=c1c2c(-c3ccccc3)c(-c3ccccc3)n(Cc3ccco3)c2ncn1CCCN1CCOCC1	none
C[C@H]1[C@@H](OC(=O)Nc2ccc(Cl)cc2)CC[C@@]23CCCN2C(=O)CCC[C@@H]13	none (no result: NCOA3 inh, Gli-Sufu block, NR5A2 inv ag, SRC1 inh, SRC2 inh)
Cc1ccc(C(=O)Nc2ccncc2)cc1S(=O)(=O)N1CCCCC1	NR2F2 inh 47 (no result: Gli-Sufu block) | VP16 Luc counter inactive | NR2F2 inh conf inactive
O/N=C/c1cccc[n+]1CCCCCC[n+]1ccccc1/C=N/O	none
COC(=O)[C@]12C[C@H](CC(=O)NCC34CC5CC(CC(C5)C3)C4)C(=O)N(Cc3ccccc3)C1=C[C@H](C(C)(C)C)O[C@@H]2C	none (no result: NCOA3 inh, Gli-Sufu block, NR5A2 inv ag, SRC1 inh)
Cn1cccc1C=NNC(=O)c1cc(-c2ccc(Cl)cc2)n[nH]1	none (no result: NCOA3 inh, Gli-Sufu block, NR5A2 inv ag, SRC1 inh)
CC(C)(C)c1ccc(C(=O)NC(=S)Nc2nc3c(s2)CCCC3)cc1	NR2F2 inh 48.9 | VP16 Luc counter inactive | NR2F2 inh conf inactive
CCC(C)(C)c1ccc(OCCCC[n+]2cccc(C)c2C)c(C(C)(C)CC)c1	NCOA3 inh 65.1, Gli-Sufu block 84.9, NR5A2 inv ag 79.0, NR2F2 inh 57.1 | VP16 Luc counter 14.3 | NR2F2 inh conf 59.9
O=C(C1CC1)N1CCC(c2nc(-c3ccc(S(=O)(=O)NCC4CCCO4)cc3)no2)CC1 (stereo unspecified)	NR2F2 inh 45 | VP16 Luc counter inactive | NR2F2 inh conf inactive
COCCNC(=O)CCc1nnc(Cc2ccc(-c3ccccc3)cc2)o1	none
CC1=C(CO)C(=O)OC([C@@H](C)C2CC[C@H]3C4C[C@H]5O[C@]56[C@@H](O)C=CC(=O)[C@]6(C)C4CC[C@]23C)C1 (stereo partly specified)	NR2F2 inh 44, SRC2 inh 68 | VP16 Luc counter 49 | NR2F2 inh conf 41
COc1cccc2cc3c(nc12)C[C@@H]1CCCC(=O)N2CCC[C@@]12C3	none (no result: NCOA3 inh, Gli-Sufu block, NR5A2 inv ag, SRC1 inh, SRC2 inh)
O=C(NC1CCCC1)C(c1ccccc1)n1c(CSCCOc2ccccc2)nc2ccccc21 (stereo unspecified)	NR2F2 inh 59.0, SRC2 inh 77.1 (no result: NCOA3 inh, Gli-Sufu block, SRC1 inh) | VP16 Luc counter 45.7 | NR2F2 inh conf 50.0
COc1cc2ncnc(NCc3ccccc3)c2cc1OC	none
O=C(NCc1cccnc1)/C(=C\c1ccc(-c2cccc(Cl)c2)o1)S(=O)(=O)c1ccccc1	NCOA3 inh 82, NR2F2 inh 42, SRC2 inh 63 | VP16 Luc counter 21 | NR2F2 inh conf inactive
O=NN(CCc1ccncc1)c1ccc(OCc2ccccc2)cc1	NR2F2 inh 50.8 | VP16 Luc counter inactive | NR2F2 inh conf 44.9
COC(=O)c1ccc(Oc2nc(C)cc(Oc3ccccc3)n2)cc1	none
CCOC(=O)COc1ccc2c3c(c(=O)oc2c1C)CCC3	none
O=C(CCCOc1ccccc1)Nc1ccc(Cl)c(S(=O)(=O)N2CCOCC2)c1	NR2F2 inh 49.2 | VP16 Luc counter inactive | NR2F2 inh conf inactive
O=C(/C=C/c1ccc(Cl)cc1)Nc1ccc(CN2CCOCC2)cc1	NR2F2 inh 57.4 | VP16 Luc counter inactive | NR2F2 inh conf inactive
CN1c2ccccc2C(C)(C)[C@]12C=Cc1cc(O)ccc1O2	NR2F2 inh 43 | VP16 Luc counter inactive | NR2F2 inh conf inactive
C=CCC1(CC=C)CCCN1C(=O)c1cc(COc2ccc(C)nc2)on1	Gli-Sufu block 77.2, NR2F2 inh 57.4 | VP16 Luc counter inactive | NR2F2 inh conf 54.8
